Laboratory results published in PubChem BioAssay (NCI).
About 83,000 compounds went through this panel and 20% of them were active in at least one assay; those are over-represented in the sample as a whole.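 Method: cells in 96-well plates; compound added at one concentration; 48 h incubation; percent growth measured; values under 10 scored active.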 Active and inactive are the calls of the source.

What follows are molecules tested on SR leukemia (assay: NCI-60 one-dose screen, 48 h (100 = growth as untreated, 0 = no growth, -100 = all killed)). Conditions: 10 µM.
Protocol: Growth inhibition of the SR human tumor cell line is measured as a screen for anti-cancer activity. Cells are grown in 96 well plates and exposed to the test compound for 48 hours. Compounds are tested at a single concentration, which is 10^-5 M for most compounds. The reported endpoint is percent growth (GI% or GIPRCNT), where numbers from 0 - 100% represent growth inhibition, and numbers from -100% - 0 represent cell death. For example, a value of 40 represents 60% growth inhibition. A value of 0 means no net growth occurred over the course of the experiment. A value of -40 indicates 40% of cells at the beginning of the experiment died by the end of the experiment. A value of -100 means all cells are dead at the end of the experiment.
NCI-60 Human Tumor Cell Lines Screen was performed using the standard one-dose NCI protocol, which is described in more detail at https://dtp.cancer.gov/discovery_development/nci-60/default.htm.
Compounds with GIPRCNT values below 10 were considered active. Activity score was based on GIPRCNT using the following formula: […]
Score is 0 for GIPRCNT values of 100 or above, 50 for GIPRCNT values of 0, and 100 for GIPRCNT values of -100.

| SMILES | growth |
| --- | --- |
| NC1=NC(c2ccc(Cl)cc2)C2=C(N1)/C(=C/c1ccc(Cl)cc1)CCC2 (stereo not given) | 20.8% (inactive) |
| Cc1c2c[n+](C(C)C)ccc2c(C)c2c1[nH]c1ccccc12 | 20.8% (inactive) |
| COc1cccc(-c2nc3sccn3c2-c2cccc(S(C)(=O)=O)c2)c1 | 94.7% (inactive) |
| CN(C)CCOc1cccc(-c2nc3sccn3c2-c2ccnc(S(C)(=O)=O)n2)c1 | 102% (inactive) |
| O=C1Cc2cc(CCN3CCN(c4nsc5ccccc45)CC3)c(Cl)cc2N1 | 86% (inactive) |
| O=C(CN1CCN(C(=O)c2ccccc2)CC1)Nc1ccccc1SCc1ccccc1 | 71% (inactive) |
| OCC1OC(n2cnc3c(NCc4ccco4)ncnc32)C(O)C1O (stereo not given) | 5.19% (active) |
| Nc1nccc(OCCO)n1 | 95.9% (inactive) |
| NNC(=O)Oc1c(Cl)cc(Cl)cc1[N+](=O)[O-] | 87.5% (inactive) |
| Cc1ccc(NC(=S)NNC(=S)Nc2ccc(C)cc2)cc1 | 27.4% (inactive) |
| COc1ccc(-c2nn(-c3cccc(Cl)c3)cc2/C=C2\NC(=S)N(c3ccc(Cl)cc3)C2=O)cc1 | -69.6% (active) |
| COc1ccc(/C=C/C(=O)C(=O)/C=C/c2ccc(OC)c(OC)c2)cc1OC | 4.78% (active) |
| COc1cc(/C=C/c2cc(/C=C/c3ccc(O)c(OC)c3)[nH]c(=O)n2)ccc1O | 27.2% (inactive) |
| CCCc1nc(C(C)(C)O)c(C(=O)O)n1Cc1ccc(-c2ccccc2-c2nn[nH]n2)cc1 | 85.9% (inactive) |
| O=C1c2ccccc2-c2c1c1cccnc1c(=O)n2C[C@H](O)CO | 11.6% (inactive) |
| Cc1cc(SCc2ccccc2)nc(N)n1 | 106% (inactive) |
| CC(CN(C)C)Oc1ccc(OC(C)CN(C)C)c2c1C(=O)c1ccccc1C2=O (stereo not given) | 20.7% (inactive) |
| COc1ccc2nc3cc(Cl)ccc3c(Nc3cc(CN4CCCC4)c(O)c(CN4CCCC4)c3)c2n1 | -18.6% (active) |
| NS(=O)(=O)c1ccc(N2N=C(c3ccccc3)CCC2=O)cc1 | 66.5% (inactive) |
| Nc1c(Br)cc(Br)c2c1[nH]c(=O)c1ccccc12 | 81.1% (inactive) |

| SMILES | growth |
| --- | --- |
| C[C@@H](C[C@H](CCO)c1ccccc1)c1ccc2ccccc2c1 | -41.4% (active) |
| O=C1c2ccccc2C(=O)c2c1ccc(C(Br)Br)c2Cl | -51.2% (active) |
| Cc1cc(C)nc(NS(=O)(=O)c2ccc(Nc3nc4nc(NCc5ccccc5)nc(-c5ccc(O)cc5)c4c(=O)[nH]3)cc2)n1 | 26.5% (inactive) |
| Cc1noc(C)c1CSc1ccccc1C(=O)N1CCN(c2cccc(C(F)(F)F)c2)CC1 | 39% (inactive) |
| Cc1ccc(N=Nc2ccccc2)cc1 | 90.3% (inactive) |
| COc1cc2cc(Oc3ccc(NC(=O)c4ccc(Cl)c(C(F)(F)F)c4)cc3)c(C)nc2cc1OC | 37.1% (inactive) |
| O=C1NC(=O)c2c(CCCSc3nc4ccccc4c(=O)n3CCc3ccccc3)cccc21 | 66.6% (inactive) |
| NC(CSC(c1ccccc1)(c1ccccc1)c1cccc2ccccc12)C(=O)O (stereo not given) | 112% (inactive) |
| Nc1nc(-c2ccc(Cl)cc2)cc(-c2cc3ccccc3oc2=O)n1 | 106% (inactive) |
| O=S(=O)(Oc1ccc(-c2ccc3sccc3c2)cc1)c1ccccc1 | 105% (inactive) |
| C=CCSC(CC)(CC)C(=O)NC | 99.3% (inactive) |
| CC1=CC2C(C(O)CC3(C)C2CC(C)C32OCOC23COCO3)C2(C)C/C(=C/O)C(=O)C=C12 (stereo not given) | -38.8% (active) |
| CC(C)Cc1ccc([C@H](C)C(=O)O)cc1 | 99.9% (inactive) |
| O=C(CSc1nccc(Nc2cccc3ccccc23)n1)c1ccc(Cl)cc1 | 90.9% (inactive) |
| OC[C@H]1OC([S-])[C@H](O)[C@@H](O)[C@@H]1O.[Au+] (stereo not given in full) | 41.7% (inactive) |
| CSc1nc2c(c(=O)n1C)CN(Cc1ccccc1)C(=O)CN2 | -9.52% (active) |
| CCOC(=O)Cn1c(=O)c2sc3ncccc3c2n2nnc(-c3ccccc3)c12 | 93.5% (inactive) |
| CC(C)N(CCOc1cccc(-c2nc3sccn3c2-c2ccnc(S(C)(=O)=O)n2)c1)C(C)C | 64.3% (inactive) |
| OCCn1cccn1 | 101% (inactive) |
| COc1ccc(C(=O)N2C=Cc3ccccc3C2C#N)cc1 (stereo not given) | 88.8% (inactive) |
